Test results from PubChem BioAssay.

test system: PRMT1 (protein arginine N-methyltransferase 1); experiment: small molecules binding arginine methyltransferase PRMT1 – biochemical, small-molecule microarray, 635 nm fluorescence, primary screen (AID 1088); settings: higher = more signal

Row | Compound | composite z-score
1 | CCOC(=O)[C@H](Cc1ccccc1)NC(=O)CCC1CC(OC(=O)NCc2ccc3c(c2)OCO3)CC2(CCCC(COC(=O)NCc3cccc(C(F)(F)F)c3)O2)O1 (stereo not given in full) | 1.35
2 | CC(=O)OC[C@H]1O[C@@H](ON=C[C@@H](C)[C@H](OCc2ccccc2)C(C)C)[C@H](OC(C)=O)[C@@H](OC(C)=O)[C@@H]1OC(C)=O | 1.48
3 | O=C1[C@H]2[C@H]3[C@H](O)[C@H](O)CC(=NOCc4ccccc4)[C@H]3CC[C@H]2C(=O)N1C[C@@H]1CCCO1 | -0.107
4 | CO[C@@H]1COC(=O)[C@@H]2CCCN2C(=O)[C@@H](C)COC(=O)[C@H](COCc2ccccc2)NC(=O)CC=C[C@H]1C | 0.705
5 | C=C(/C(=C/C[C@H](OC(C)=O)c1ccc(OCCO)cc1)c1cnc2ccccc2c1)C(C)C | 1.44
6 | COC(=O)CC=C[C@@H](C)[C@H](OC)c1ccccc1Br | 0.0909
7 | COc1ccccc1CN1C(=O)c2ccccc2[C@@H](C(=O)NCC(F)(F)F)[C@@H]1c1ccc(CO)cc1 | 1.55
8 | O=C1[C@H]2[C@H]3[C@H](O)[C@H](O)CC(=NO[C@@H]4O[C@H](CO)[C@@H](O)[C@H](O)[C@H]4O)[C@H]3CC[C@H]2C(=O)N1C1CCCCC1 | 1.55
9 | CC(C)=CCCC(C)=CCON=C1C[C@@H](O)[C@@H](O)[C@@H]2[C@@H]3C(=O)N(C[C@@H]4CCCO4)C(=O)[C@@H]3CC[C@@H]12 | 1.54
10 | C=CC[C@@H]1C=C[C@H](ON=C2c3cc(OC)ccc3O[C@H](c3cccc(OC)c3)[C@H]2O)[C@@H](CO)O1 | -0.524
11 | CCc1cc2c(nc1CC)CCN(CCC(C)=NOC[C@@H](O)COCc1ccco1)C2 | 1.54
12 | CCN1C(=O)[C@H]2[C@H]3[C@H](O)[C@H](O)CC(=NOC(C)CN4CCCCc5nc(C)c(C)cc54)[C@@H]3CC[C@H]2C1=O (stereo not given in full) | 0.708
13 | COCCOC(=O)N1C(=O)[C@@]2(c3cc(C#CC4(O)CCCCCC4)ccc31)[C@H](c1ccc(OCCO)cc1)N1[C@H](c3ccccc3)[C@H](c3ccccc3)OC(=O)[C@H]1[C@@H]2C(=O)NC[C@H](O)c1ccccc1 | 1.55
14 | CC1CC/C=C\[C@H]2OC34C=CCN(C(C)C)C(=O)[C@H]3N(CCCO)C(=O)[C@@H]4C2C(=O)O1 (stereo not given in full) | 1.04
15 | CCCNC(=O)OC[C@H]1O[C@H](CCON=CC[C@@H]2C=C[C@H](OC(C)=O)[C@@H](COC(C)=O)O2)C=C[C@@H]1Oc1ccc(OC)cc1 | 1.18
16 | Cc1ccc(S[C@]2(C(=O)O)CC(=O)N(Cc3ccccc3)[C@@H]2c2ccc(CO)cc2I)cc1 | 0.135
17 | CC(=O)C[C@H](O)[C@@H](NC(=O)OC(C)(C)C)C(C)C | -0.402
18 | COC(=O)C1=CCC(c2cccc(Cl)c2)O1 (stereo not given) | 0.0357
19 | COCCCNC(=O)[C@@]1(CCS(=O)(=O)c2ccccc2)N=C(c2ccc(OCCCO)cc2)O[C@H]1c1ccccc1 | 1.38
20 | O=C(NN=C1C[C@@H](O)[C@@H](O)[C@@H]2[C@@H]3C(=O)N(c4cccc(Oc5ccccc5)c4)C(=O)[C@@H]3CC[C@@H]12)OCc1ccccc1 | 0.633
21 | CCOC(=O)NN=C1C[C@@H](O)[C@@H](O)[C@@H]2[C@@H]3C(=O)N(C[C@@H]4CCCO4)C(=O)[C@@H]3CC[C@@H]12 | 0.0939
22 | COC(=O)c1c(CC[C@@H](CO)NC(=O)N[C@H](Cc2ccccc2)Cn2cc(-c3ccccc3N)nn2)oc(C(C)=O)c1C(=O)OC | 1.19
23 | CC(CCN1CCc2nc(-c3ccccc3)c(-c3ccccc3)cc2C1)=NOC(C)CN1CCCCc2nc(C)c(C)cc21 (stereo not given) | 0.948
24 | CCCNC(=O)[C@@H]1c2ccccc2C(=O)N(Cc2ccccc2Cl)[C@H]1c1ccc(CO)cc1 | 1.55
25 | COc1ccc(O[C@H]2C=C[C@@H](c3ccccc3)O[C@@H]2COC(=O)CCC(C)=NOCC[C@@H]2C=C[C@H](OC(C)=O)[C@@H](COC(C)=O)O2)cc1 | 0.135
26 | CC(C)OC(=O)C=C1C[C@@H](c2ccc(C#N)cc2)O[C@@H](c2ccc(C#N)cc2)O1 | 1.55
27 | CCCC=C(CCC)[C@@H](NC(=O)c1ccc(-c2ccccc2)cc1)c1ccc(C(=O)OC)cc1 | 0.665
28 | CCCC[C@@H](O)C1=C(C)C[C@H]2C(=O)N(Cc3ccccc3)C(=O)[C@H]2[C@H]1CO | 0.18
29 | COCCNC(=O)OCC1CCCC2(CC(OC(=O)NCCc3ccc(F)cc3)CC(CCC(=O)N[C@@H](C)C(=O)OC)O2)O1 (stereo not given in full) | 1.5
30 | C[N+](C)(C)CCCCCCNC(=O)[C@@H]1C[C@@H]2C(=O)N3CCC[C@H]3C(=O)N2[C@@H]1c1cccc(OCCO)c1 | 1.44
